Fewer than 10 of roughly 1,200 compounds were called active. Not all results are given here. Values without a mark were called inactive. The call rests on the fitted dose curve; in most records, active means well fitted curve in the direction sought with a large enough effect; inconclusive means small, poorly fitted or top-dose-only effect, or another doubt; inactive means no such curve, though single readings can be large or run the other way.
Test: Confirmatory qHTS assay for inhibitors of Activation Induced Cytidine Deaminase (AID): UDG signals; further: 0% is about no effect
Settings: UDG coupled enzyme activity counter-screen; series mostly up to 115 µM; activity change, negative = inhibition: at the top concentration
Text: Assay Provider (PI) Patricia Gearhart Ph.D.
National Institute on Aging
National Institute of Health (NIH), Bethesda, MD
Assay Provider (PI) Rahul Kohli Ph.D.
Perelman School of Medicine
University of Pennsylvania, Philadelphia, PA
Activation-Induced Deaminase (AID) is a cytosine deaminase which converts cytosine into uracil within stretches of ssDNA. The presence of uracil in DNA initiates a cascade of mutagenic DNA repair to introduce point mutations and DNA double strand breaks. Specific targeting of AID to the immunoglobulin heavy chain loci (Igh) promotes mutagenesis in the antibody variable region for somatic hypermutation (SHM) or switch regions leading to class switch recombination (CSR). However, AID also plays a role in accumulating unnecessary mutations across the genome. Mis-targeting of AID results in the initiation of tumor development and leads to greater drug resistance among cancer cells when continually expressed. To identify an AID inhibitor, a small molecule library will be screened in collaboration with NCATS core facility at NIH. To confirm biological function, inhibitors will be examined in an in vitro murine B-cell activation assay and subsequent secondary validation screens. Top molecules will be further screened to identify inhibitory efficacy against a wild type primary splenocytes assay. Using these approaches, we hope to identify a small molecule with great efficacy and low toxicity for use as a molecular probe to further characterize AID's intricacies, or even as a therapeutic.
A FRET based analysis of cytosine deamination, was developed to identify potential inhibitors of AID catalytic activity. This screen has two signal output, Read 1 evaluates the AID inhibition response. The second readout (Read 2) evaluates UDG response and is uses as a counterscreen to exclude false positive inhibitors. Inhibition in AID and inactivity in the UDG signal is the desired outcome for this assay.
SEQUENCE No. (e.g., 1, 2, 3, etc.); […] (e.g., Cells, Incubation, Reagent, etc.); VALUE; DESCRIPTION
1a; Reagent; 3 uL; [4/3x] 1 uM AID/2.67 U/mL UDG
1b; Reagent; 3 uL; 2 U/mL UDG
1c; Reagent; 3 uL; 1 uM AID
2a; Compound; 46 nL; Follow-up plates (0.64 uM - 10 mM)
2b; Control; 46 nL; ATA ([…] - 10 mM)
3; Time; 10 min; incubation at room temperature
5; Time; 4 hr; incubation at room temperature
6; Reagent; 4 uL; [2x] 250 mM NaOH
7; Time; 15 sec; centrifuge at 1000 rpm
8; Time; 30 min; incubation at room temperature
9a; Detection; fluorescence (Read 1: AID); EnVision (PerkinElmer) plate reader, 540 excitation and 590 emission filters
9b; Detection; fluorescence (Read 2: UDG); EnVision (PerkinElmer) plate reader, 560 excitation and 665 emission filters
NOTES (numbers refer to sequence above)
1a; Reagents were dispensed in a medium-binding black solid-bottom Greiner plates (789176F) using a BioRptr liquid dispenser. Dispense 3 uL of [4/3x] 1 uM AID (provided by Kohli lab) and [4/3x] 2 U/mL UDG (NEB M0280L) into columns 1, 2, 5 to 48.
1b; Dispense 3 uL of [4/3x] 2 U/mL UDG into column 3.
1c; Dispense 3 uL of [4/3x] 1 uM AID into column 4.
2a; Compound (7-points [uM]: 0.64; 3.2; 16; 80; 400; 2,000; 10,000; […]) double pin-transferred (Dip Factor = 2) using the Kalypsys (Wako USA) pintool equipped with a 1536 pinhead for a final concentration range of 7.32 nM - 114 uM.
2b; 10 mM Aurintricarboxylic Acid (Sigma A1895) (ATA, 8-point, n = 2, 1:2.5 dilution in column 2) double pin-transferred (Dip Factor = 2) using the Kalypsys (Wako USA) pintool equipped with a 1536 pinhead for a [final] range of 186 nM - 114 uM.
3; Room temperature incubation.
4; Dispense 1 uL of substrate mixture from the Kohli lab [4x] […] DJC20 and [4x] 250 nM DJC23 into columns 1 to 48 .
5; Room temperature incubation.
6; Dispense 4 uL of substrate mixture [2x] 250 mM NaOH into columns 1 to 48.
7; Centrifugation step to remove bubbles.
8; Room temperature incubation
9a; Fluorescence signal (column label AID) was read using the EnVision plate reader. […]

Structure (SMILES) | activity change, negative = inhibition
CCCCn1c(-c2ccc(C)cc2)c(C)n2c3c(=O)n(C)c(=O)n(C)c3nc12 | -8.55%
COc1ccccc1CC(=O)Nc1ccc2nc(Nc3cccc(C(F)(F)F)c3)cc(C)c2c1 | -7.35%
CC1CCCCN1CCNC(=O)c1ccc(Cn2c(SCc3ccccc3)nc3cccnc32)cc1 (centres undefined) | -1.41%
CC(C)CCN(Cc1ccco1)C(=O)c1cc2c(s1)-c1ccccc1OC2 | -3.35%
CCC(C)c1ccc(OCC(=O)Nc2cccc(-c3nc4ncccc4o3)c2)cc1 (centres undefined) | -3.86%
CCc1ccc(NC(=O)c2cc(C(C)=O)n3ccccc23)cc1 | -4.94%
CCc1ccc2oc(C(=O)NCC(c3ccc(Cl)cc3)N3CCOCC3)c(C)c2c1 (centres undefined) | -10.8%
COc1ccc(N(C)C(=O)c2cc3c(s2)-c2ccccc2OC3)cc1 | -11.3%
COc1ccc(C2CC(=O)N3CN(C4CCCCC4)CSC3=C2C#N)c(OC)c1 (centres undefined) | -11.5%
CCn1cc2nc(SCc3cccc(C(F)(F)F)c3)n(Cc3ccc(C)cc3)c(=O)c2n1 | -5.91%
Cc1ccc(-n2ncc(C(=O)N3CCN(Cc4ccccc4)CC3)c2C2CCN(C(=O)OC(C)(C)C)CC2)c(C)c1 | -9.77%
CCn1cc(S(=O)(=O)c2ccc(Cl)cc2)c(=O)c2cc(F)c(N3CCOCC3)cc21 | 8.08%
Cc1ccc(-n2c(=O)c3oc4ccccc4c3n(Cc3cccc(F)c3)c2=O)cc1C | 1.83%
O=C(c1cccn1-c1nnc(N2CCCCC2)s1)N1CCN(c2ccc(Cl)cc2)CC1 | -13.6%
Cc1ccc(Cl)cc1N1CCN(C(=O)c2ccc3c(c2)N(Cc2ccccc2)CCS3)CC1 | 10.8%
COc1ccc(-c2coc3c2c(C)cc2oc(=O)c(CC(=O)O)c(C)c23)cc1 | -15.3%
CCCc1cc(=O)n2[nH]c(NC(=O)c3ccc(C(C)(C)C)cc3)nc2n1 | 14.5%
Cc1ccccc1C(=O)Nc1ccc(C(=O)OCc2cc(=O)n3c4c(sc3n2)CCCC4)cc1 | -1.88%
Cc1ccc2c(C)c(C(=O)NCC(c3ccc(Cl)cc3)N3CCOCC3)oc2c1 (centres undefined) | -1.8%
CCOC(=O)c1c(C)oc2nc(C)nc(N3CCN(c4ccccc4F)CC3)c12 | -3.63%
CCN(CC)C(=O)c1ccc2c(c1)N(Cc1c(F)cccc1Cl)C(=O)c1ccccc1S2 | 0.172%
COc1ccc(-c2nn3c(-c4ccccc4C)nnc3c3ccccc23)cc1 | -9.22%
COc1ccc(CCNC(=O)CSc2cn(CCNC(=O)c3cccc(C(F)(F)F)c3)c3ccccc23)cc1OC | -4.31%
CCOCCCn1c(=N)c(C(=O)NC(C)c2ccccc2)cc2c(=O)n3cccc(C)c3nc21 (centres undefined) | -12.7%
COc1ccc(CNc2oc(-c3ccc(COc4ccccc4C)o3)nc2C#N)cc1 | -3.1%
Cc1ccc(Cl)cc1N(C)C(=O)c1sc2nc3n(c(=O)c2c1C)CCCC3 | -5.4%
COc1cc2c(=O)c(S(=O)(=O)c3ccc(C)cc3)cn(Cc3cccc(C)c3)c2cc1OC | -3.74%

Structure (SMILES) | activity change, negative = inhibition
O=C(Nc1cc(-c2ccccc2)sc1C(=O)O)c1cccc(F)c1 | -3.22%
C=Cc1ccc(CN2C(=O)N(c3ccc(C)c(C)c3)S(=O)(=O)c3ccccc32)cc1 | -4.6%
O=S(=O)(NCCc1nnc2ccc(SCc3ccc(Cl)cc3Cl)nn12)c1ccccc1 | -1.19%
COc1ccc(-c2cc3ncc(C(=O)c4cc([N+](=O)[O-])ccc4O)cn3n2)cc1 | 4.06%
Cc1c(C(=O)N(C)c2ccccc2)sc2nc(-c3ccc(F)cc3)cn12 | -7.95%
CCOc1ccc2nc(Cl)c(C3CC(c4ccc(C)cc4)=NN3C(=O)CCC(=O)O)cc2c1 (centres undefined) | 4.17%
COc1ccccc1-c1nn(CCC(=O)Nc2ccc(C)cc2)c2nc(C)cc(C)c12 | -6.55%
Cc1ccc(C)c(N2CCN(C(=O)c3cnn(C(C)(C)C)c3C3CCN(C(=O)OC(C)(C)C)CC3)CC2)c1 | -6.07%
COc1cc2c(cc1OC)C(COc1ccc(F)cc1)N(C(=O)c1cccc(F)c1)CC2 (centres undefined) | -11.3%
COc1ccc(OC)c(NC(=O)Cn2c(=O)cc(-c3ccccc3)c3c(C)nn(C)c32)c1 | 7.45%
Cc1nc2c(C(=O)NCc3ccccc3)c[nH]n2c(=O)c1Cc1ccccc1Cl | 4.49%
CCCCCSc1nnc2c(n1)OC(CC)Nc1ccc(Br)cc1-2 (centres undefined) | 6.46%
CCCCN(CCCC)C(=O)c1cc2c(=O)n3cccc(C)c3nc2s1 | -1.48%
CCOc1ccc(C(=O)/C=C/c2cn(CC(O)CN3CCCCCC3)c3ccccc23)cc1 (centres undefined) | -4.79%
CCCc1nc2ccccc2n2c(-c3ccccc3)c3c(=O)n(C)c(=O)n(C)c3c12 | -2.27%
CCCN1CCN(CCCNC(=O)c2cc3c(Cl)nc4ccccc4c3s2)CC1 | 12.3%
COc1ccc(CSc2nc3ccncc3n2Cc2nc(-c3ccc(OC)c(OC)c3)oc2C)cc1 | 3.79%
COc1ccc(Cn2cc(C(=O)c3ccc(C)c(C)c3)c(=O)c3ccccc32)cc1 | -4.47%
Cc1ccccc1NC(=O)c1c(NC(=O)C(F)(F)F)sc2c1CCCCC2 | 6.21%
O=S1(=O)c2ccccc2N(Cc2ccc(Cl)cc2)c2ccccc21 | 3.98%
Cc1cccc(Cn2c(SCc3ccc(C(=O)N4CCCCCC4)cc3)nc3ccncc32)c1 | 1.99%
COCCc1nn2c(=O)cc(COC(=O)c3ccc(C(C)(C)C)cc3)nc2s1 | 6.29%
CCN(c1cccc(C)c1)S(=O)(=O)c1nnc(NC(=O)c2ccccc2Cl)s1 | 0.737%
COc1ccccc1N1CCN(C(=O)c2cc3c(-c4ccccc4F)nn(C)c3s2)CC1 | -3.23%
CCOc1cccc(C(=O)N(Cc2ccc(F)cc2)Cc2ccco2)c1 | -7.98%
CCOc1ccc(CCNc2ncnc3onc(-c4ccc(Cl)cc4)c23)cc1OCC | -4.41%
Cc1cc(OCCCSc2nc(-c3ccc(C(C)(C)C)cc3)nc3cc(=O)[nH]n23)ccc1Cl | -3.24%

Reference: PubChem BioAssay AID1347431 (National Center for Advancing Translational Sciences (NCATS), 2020)
